D3 ag: D3 dopamine receptor (human) agonism | P35462 | D3R DiscoveRx beta-arrestin cells, luminescence, 90 min | max activation, % | 410,000 compounds, 0.58% hits; in the data active = max activation above about 30%; note: 0% is about no effect
Target sequence (P35462 whole entry, looked up): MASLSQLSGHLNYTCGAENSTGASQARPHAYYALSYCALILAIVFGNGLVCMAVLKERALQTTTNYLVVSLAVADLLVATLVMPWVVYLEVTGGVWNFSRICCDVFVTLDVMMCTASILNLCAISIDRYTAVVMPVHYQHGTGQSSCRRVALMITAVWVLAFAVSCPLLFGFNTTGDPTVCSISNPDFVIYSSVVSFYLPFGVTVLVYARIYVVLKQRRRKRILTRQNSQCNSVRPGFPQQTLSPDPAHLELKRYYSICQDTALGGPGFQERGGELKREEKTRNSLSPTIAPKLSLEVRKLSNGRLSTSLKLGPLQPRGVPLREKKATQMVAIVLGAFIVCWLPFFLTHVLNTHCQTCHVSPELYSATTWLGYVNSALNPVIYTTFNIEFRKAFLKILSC
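Agonist mode: compounds and dopamine controls were applied to plated cells for 90 min at 37 degrees C after an overnight attachment at 1500 cells/well. Luminescent read-out followed 30 - 60 minutes at room temperature with DiscoveRx detection reagent.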
KB-3-1 tox: kills parental KB-3-1 adenocarcinoma cells | KB-3-1 viability, CellTiter-Glo ATP luminescence, 72 h | Potency, µM (highest dose often 46.1 µM), actives largely listed as cytotoxic | 400,000 compounds, 1.4% hits; note: potency is the fitted concentration of half-maximal effect; % is set by controls: 0 for no effect and ±100 for the full control effect; nearly all actives have a fitted effect of over 60% in size
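Screening of KB-3-1 cells (DMEM, 10% FBS, phenol-red free) ran from lowest to highest compound concentration; after 72 h at 37 °C viability was read luminescently and curves fitted.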
SW480 rerep: inducers of DNA re-replication in SW480 colon cancer cells; 340,000 compounds, 1.8% hits; SW480 DNA re-replication, Hoechst DNA content imaging, 48 h; Potency, µM (highest dose often 46.1 µM), without a hit: top-dose re-replication activation, hits mostly activators; AID 624297; note: potency is the fitted concentration of half-maximal effect; % of control where 0% means no effect; nearly all actives have a fitted effect of over 55% in size
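First, 250 cells per well were seeded. Next, compound or vehicle (23 nL) was pinned in, plates sat 48 hr at 37 C. Finally Hoechst was added for 40 min before fluorescence scanning.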
MCF10A rereplic: DNA re-replication induction in MCF 10a cells | Potency, µM (highest dose often 46.1 µM), for inactives: at the top dose activity, positive = re-replication, hits mostly activators | MCF 10A DNA re-replication, Hoechst nuclear intensity, 48 h | AID 624296 | 350,000 compounds, 2.9% hits; note: potency is the fitted concentration of half-maximal effect; % of control where 0% means no effect; nearly all actives have a fitted effect of over 50% in size
KB-V1 MDR tox: KB-V1 MDR subline cytotoxicity; KB-V1 MDR cells viability, CellTiter-Glo, 72 h; Potency, µM (series often up to 46.1 µM), hits mostly cytotoxic; 400,000 compounds, 3.4% hits; note: potency is the fitted concentration of half-maximal effect; % is set by controls: 0 for no effect and ±100 for the full control effect; nearly all actives have a fitted effect of over 60% in size
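Following 72 h at 37 degrees C with compound, KB-V1 cell viability was read by CellTiter-Glo luminescence, medium being phenol-red-free DMEM plus 10% FBS; concentration-response parameters came from normalized, curve-fitted qHTS data.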
DRD3 antagonist: blocks the human D3 dopamine receptor; P35462; D3R cells, DiscoveRx beta-arrestin luminescence, antagonist mode; stronger effect = lower value; AID 652054; max response, negative = inhibition, %; 360,000 compounds, 2.5% hits; in the data active = max response below about -50%; inconclusive = no clear call, values can overlap the other calls; note: % is set by controls: 0 for no effect and ±100 for the full control effect
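Cells expressing the human receptor were seeded at 1500 cells/well, incubated overnight at 37 degrees C in 5% CO2, then exposed to library compounds with dopamine controls for 90 minutes at 37 degrees C before luminescent detection.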
An asterisk follows results filed as active; ! = not confirmed by another sample. The list is not random: actives were taken first. Their share in the collection is about 8.9%. Unless noted, calls come from the whole dose curve; as a rule, active = well fitted curve in the direction sought with a large enough effect; inconclusive = small, poorly fitted or top-dose-only effect, or another doubt; inactive = no such curve, though single readings can be large; an effect the other way counts as inactive or inconclusive.

How did COc1ccc(NC(=O)CN2CCCC2)cc1 do in these assays?
D3 ag: -2; KB-3-1 tox: inactive; SW480 rerep: 2%; MCF10A rereplic: -1%; KB-V1 MDR tox: inactive; DRD3 antagonist: 0

What do the screens show for `COCCCNCCCCOc1ccccc1-c1ccccc1`?
D3 ag: -12; KB-3-1 tox: inconclusive; SW480 rerep: inconclusive; MCF10A rereplic: 3%; KB-V1 MDR tox: inconclusive; DRD3 antagonist: -78*

What do the screens show for `COc1cc(/C=N/N=C2\CC3CCC2(C)C3(C)C)ccc1O` (centres undefined)?
D3 ag: 7; KB-3-1 tox: inactive; SW480 rerep: 1%; MCF10A rereplic: inconclusive; KB-V1 MDR tox: inactive; DRD3 antagonist: 13

How did Nc1nc(N)c(-c2ccccc2)s1 do in these assays?
D3 ag: 5; KB-3-1 tox: inactive; SW480 rerep: -1%; MCF10A rereplic: 0%; KB-V1 MDR tox: inactive

How did O=C(c1ccc(Oc2ccc(C(F)(F)F)cn2)cc1)N1CCN(c2ccccc2)CC1 do in these assays?
D3 ag: -12; KB-3-1 tox: inconclusive; SW480 rerep: -3%; MCF10A rereplic: 26%; KB-V1 MDR tox: 21µM*; DRD3 antagonist: 10

Results for CCOc1ccc(CNC(=O)CCCn2c(=O)c3cccn3c3ccccc32)cc1 ?
D3 ag: -3

How did O=C(Nc1ccccc1Cl)C(Cl)C(=O)c1ccccc1 (centres undefined) do in these assays?
D3 ag: -13; KB-3-1 tox: inactive; SW480 rerep: 6%; MCF10A rereplic: 2%; KB-V1 MDR tox: inactive; DRD3 antagonist: -25

What do the screens show for `COc1ccc(-c2nc(NC(=O)Cn3cnnn3)sc2C)cc1`?
D3 ag: 19; KB-3-1 tox: inactive; SW480 rerep: 3%; MCF10A rereplic: 2.1µM*; KB-V1 MDR tox: inactive; DRD3 antagonist: 4

How did CCOc1ccc(S(=O)(=O)c2cn(Cc3ccccc3C)c3ccc(OC)cc3c2=O)cc1 do in these assays?
D3 ag: -1; KB-3-1 tox: inactive; KB-V1 MDR tox: inactive

How did COc1ccc(CN(C(=O)c2cccs2)C(C(=O)NC2CCCCC2)c2ccc3ncccc3c2)cc1 (centres undefined) do in these assays?
D3 ag: -6; KB-3-1 tox: inactive; SW480 rerep: -2%; MCF10A rereplic: -3%; KB-V1 MDR tox: inconclusive; DRD3 antagonist: 61

Results for COc1ccc(-c2coc3c(C(=O)NCC4CC4)cccc23)c(C)c1 ?
D3 ag: 56*; KB-3-1 tox: inactive; KB-V1 MDR tox: inactive; DRD3 antagonist: 276

What do the screens show for `Cc1ccc(N(C)S(=O)(=O)c2ccc(-c3cnc(C4CC4)o3)cc2)cc1`?
D3 ag: -2; KB-3-1 tox: 3.3µM*!; SW480 rerep: inconclusive; MCF10A rereplic: inconclusive; KB-V1 MDR tox: 2.9µM*!; DRD3 antagonist: -26

How did CN(C)CCN(C)Cc1ccccc1Sc1cccc2ccccc12 do in these assays?
D3 ag: -24; KB-3-1 tox: inconclusive; SW480 rerep: inconclusive; MCF10A rereplic: inconclusive; KB-V1 MDR tox: 23µM*; DRD3 antagonist: inconclusive

What do the screens show for `CCC(=O)OCCNc1cc(Sc2nc3ccccc3s2)c2nonc2c1[N+](=O)[O-]`?
D3 ag: -54; KB-3-1 tox: inactive; SW480 rerep: -11%; MCF10A rereplic: -9%; KB-V1 MDR tox: inactive; DRD3 antagonist: -88*

Results for Cc1nn(CC(=O)N2CCCCC2)c(=O)c2cc3occc3n12 ?
D3 ag: -12; KB-3-1 tox: inactive; KB-V1 MDR tox: inactive

Results for CCOC(=O)N1CCN(c2nc3ccccc3nc2C(C#N)S(=O)(=O)c2ccc(C)cc2)CC1 (centres undefined) ?
D3 ag: 11; KB-3-1 tox: inactive; SW480 rerep: 11%; MCF10A rereplic: 15%; KB-V1 MDR tox: 3.7µM*; DRD3 antagonist: 31

How did O=C(NCCCO)C(=O)Nc1ccc2c(c1)N(S(=O)(=O)c1cccs1)CCC2 do in these assays?
D3 ag: 1; KB-3-1 tox: inactive; SW480 rerep: 11%; MCF10A rereplic: 14%; KB-V1 MDR tox: inactive; DRD3 antagonist: 13

How did Cc1ccc(C(=O)N2CCN(Cc3nc4sc5c(c4c(=O)[nH]3)CCCC5)CC2)cc1 do in these assays?
D3 ag: 22; KB-3-1 tox: inconclusive; SW480 rerep: -4%; MCF10A rereplic: 0%; KB-V1 MDR tox: 16µM*; DRD3 antagonist: -5

How did CCc1c(C2CC2)ncn1Cc1cccc(-c2ccccc2)c1 do in these assays?
D3 ag: -14; KB-3-1 tox: 15µM*; KB-V1 MDR tox: inactive; DRD3 antagonist: -95*

Results for O=[N+]([O-])c1ccc2c(c1)C=CC2 ?
KB-3-1 tox: inactive; KB-V1 MDR tox: inactive

How did O=S(=O)(c1cccc(Cl)c1)N1CCN(c2nc(-c3ccccc3)nc3ccccc23)CC1 do in these assays?
KB-3-1 tox: inconclusive; KB-V1 MDR tox: inactive

How did COc1ccc(NC(=O)[C@@H]2CC=C[C@@H]3CCN(Cc4ccccc4)C(=O)[C@@H]32)cc1 do in these assays?
D3 ag: 0; KB-3-1 tox: inactive; SW480 rerep: -17%; MCF10A rereplic: 4%; KB-V1 MDR tox: inconclusive; DRD3 antagonist: 0

How did CN(C)/C=C/c1onc(-c2ccccc2Cl)c1C#N do in these assays?
D3 ag: 6; KB-3-1 tox: inactive; SW480 rerep: 1%; MCF10A rereplic: 18µM*; KB-V1 MDR tox: inactive; DRD3 antagonist: -12

How did Cc1ccc(C2=NN(C(=O)CSc3nccn3C)C(c3ccco3)C2)cc1 (centres undefined) do in these assays?
D3 ag: -3; KB-3-1 tox: inconclusive; SW480 rerep: 12µM*; MCF10A rereplic: inconclusive; KB-V1 MDR tox: 9.2µM*; DRD3 antagonist: -21

How did CC1CCn2c(nc3cc(C(=O)NCCc4ccccc4)ccc32)C1 (centres undefined) do in these assays?
D3 ag: 4

What do the screens show for `O=C(Nc1ccn(Cc2c(F)c(F)cc(F)c2F)n1)c1ccc(COc2ccccc2Cl)cc1`?
D3 ag: 23; KB-3-1 tox: inactive; SW480 rerep: 7%; MCF10A rereplic: inconclusive; KB-V1 MDR tox: inactive; DRD3 antagonist: 16

How did CN1CCN(CC(=O)N2N=C(c3cccs3)CC2c2ccco2)CC1 (centres undefined) do in these assays?
D3 ag: -13; KB-3-1 tox: inactive; SW480 rerep: -40%; MCF10A rereplic: -2%; KB-V1 MDR tox: inactive; DRD3 antagonist: -8

What do the screens show for `O=C(NNc1nc2c(F)cc(F)cc2s1)C1COc2ccccc2O1` (centres undefined)?
D3 ag: 4; KB-3-1 tox: inactive; SW480 rerep: -11%; MCF10A rereplic: 0.92µM*; KB-V1 MDR tox: inconclusive; DRD3 antagonist: -25
